The values below come from PubChem BioAssay.

The nature of assay [1]: optical density shifts of acrAB sulA E. coli – strain DRC41, OD650, 48 h, E. coli filamentation inducer project, primary screen (AID 1152).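 Note: E. coli MC1000 strain DRC41 lacking acrAB efflux pump and sulA.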 The settings on record: higher = more signal, called active from +8 up or from −8 down.
Assay [2] is described as follows: probe aLefty1 binding on compound microarray – biochemical, small-molecule microarray, 635/667 nm fluorescence, primary screen (AID 1153).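 Note: score merges spot fluorescence with signal-to-noise ratio from the scanned slide images.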 The settings on record: higher = more signal.
Assay [3] is described as follows: plasmodial surface anion channel blockers, osmotic lysis – cell-based, P. falciparum Indochina, OD700, 1 h, primary screen (AID 1154). The conditions noted are these: P. falciparum Indochina infected RBC osmotic lysis, higher = more signal, called active from +8 up or from −8 down.
Assay [4] is described as follows: plasmodial surface anion channel blockers, osmotic lysis – cell-based, P. falciparum Indochina, OD700, 2 h, primary screen (AID 1155).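 Note: lysis reports solute entry through the parasite surface anion channel PSAC.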 The settings on record: P. falciparum Indochina infected erythrocytes, higher = more signal, called active from +8 up or from −8 down.
The nature of assay [5]: changes in parasitized red cell lysis, either direction – P. falciparum Indochina, OD700, 3 h, PSAC antagonist project, primary screen (AID 1156). The settings on record: P. falciparum-infected erythrocytes, osmotic lysis, higher = more signal, called active from +8 up or from −8 down.
A short description of assay [6]: plasmodial surface anion channel blockers, osmotic lysis – cell-based, P. falciparum Indochina, OD700, 18 h, primary screen (AID 1157). The conditions noted are these: P. falciparum Indochina infected erythrocytes, osmotic lysis OD700, 18 h; higher = more signal, called active from +8 up or from −8 down.
Assay [7] can be described thus: S6 kinase pathway phospho-S6 level changes – cell-based, A549, cytoblot, luminescence, serum-stimulated, primary screen (AID 1158).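 Note: serum-stimulated A549 lung adenocarcinoma cells; signal is phosphorylated S6 detected by cytoblot immunostaining with HRP secondary.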 The settings on record: 5 h, higher = more signal.
Assay [8] deals with NADPH oxidase 2 (Homo sapiens) (UniProt P04839). The assay can be described thus: compounds shifting NOX2 Amplex Red fluorescence – cell-based, HEK293-NOX2, PMA-stimulated, NOX inhibitor project, primary screen (AID 1159). Note: test concentration not given here. The conditions noted are these: 45 min, higher = more signal, called active from +8 up or from −8 down.
NADPH oxidase 2 (Homo sapiens), sequence (P04839 whole entry, looked up): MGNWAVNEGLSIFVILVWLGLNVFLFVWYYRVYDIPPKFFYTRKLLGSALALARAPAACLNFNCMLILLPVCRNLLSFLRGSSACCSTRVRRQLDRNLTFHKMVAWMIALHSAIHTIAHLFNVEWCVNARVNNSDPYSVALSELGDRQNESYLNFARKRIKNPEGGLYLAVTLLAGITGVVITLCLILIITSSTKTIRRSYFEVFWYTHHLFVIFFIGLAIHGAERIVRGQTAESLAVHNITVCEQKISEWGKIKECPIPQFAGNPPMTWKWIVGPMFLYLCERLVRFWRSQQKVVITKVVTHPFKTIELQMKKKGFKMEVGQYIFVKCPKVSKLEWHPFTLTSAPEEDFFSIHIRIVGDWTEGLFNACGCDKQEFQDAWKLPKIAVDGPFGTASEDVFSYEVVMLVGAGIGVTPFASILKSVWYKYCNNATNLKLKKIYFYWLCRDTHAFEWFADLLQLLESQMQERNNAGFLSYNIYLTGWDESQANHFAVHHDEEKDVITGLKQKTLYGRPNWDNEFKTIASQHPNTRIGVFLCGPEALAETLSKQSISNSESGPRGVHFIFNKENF
The target in assay [9] is NADPH oxidase 4 (Homo sapiens) (UniProt Q9NPH5). Briefly: compounds shifting NOX4 Amplex Red fluorescence – cell-based, HEK293-NOX4, tetracycline-induced, NOX inhibitor project, primary screen (AID 1160). The conditions noted are these: HEK293-NOX4, Amplex Red H2O2 fluorescence, 45 min; higher = more signal, called active from +8 up or from −8 down.
NADPH oxidase 4 (Homo sapiens), sequence (Q9NPH5 whole entry, looked up): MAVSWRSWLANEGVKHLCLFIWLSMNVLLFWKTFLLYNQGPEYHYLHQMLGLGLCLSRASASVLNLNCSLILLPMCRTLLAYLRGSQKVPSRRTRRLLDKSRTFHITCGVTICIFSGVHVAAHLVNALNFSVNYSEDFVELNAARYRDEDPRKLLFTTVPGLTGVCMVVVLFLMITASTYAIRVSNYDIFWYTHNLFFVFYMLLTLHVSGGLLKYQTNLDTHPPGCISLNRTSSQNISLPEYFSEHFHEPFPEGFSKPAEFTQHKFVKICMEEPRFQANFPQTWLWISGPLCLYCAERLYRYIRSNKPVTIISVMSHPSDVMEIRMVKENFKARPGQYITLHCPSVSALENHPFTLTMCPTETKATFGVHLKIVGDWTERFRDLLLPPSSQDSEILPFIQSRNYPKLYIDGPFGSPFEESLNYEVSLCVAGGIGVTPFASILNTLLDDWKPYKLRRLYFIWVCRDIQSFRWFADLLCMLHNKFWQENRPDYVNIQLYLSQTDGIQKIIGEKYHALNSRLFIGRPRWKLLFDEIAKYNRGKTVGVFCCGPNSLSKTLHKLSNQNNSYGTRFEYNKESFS
Assay [10] addresses NADPH oxidase 5 (Homo sapiens) (UniProt Q96PH1). The assay can be described thus: compounds shifting NOX5 Amplex Red fluorescence – cell-based, HEK293-NOX5, NOX inhibitor project, primary screen (AID 1161). The settings on record: HEK293-NOX5, ionomycin, 45 min, higher = more signal.
Assay [11] can be described thus: compound effects on lung adenocarcinoma cell viability – A549, calcein-AM fluorescence, 48 h, basal, profiling panel (AID 1162). Note: test concentration not given here. The settings on record: higher = more signal.
A short description of assay [12]: compound effects on differentiated 3T3-L1 adipocyte viability – cell-based, 3T3-L1 adipocytes, calcein-AM fluorescence, 48 h, basal, profiling panel (AID 1163). Note: test concentration not given here. The conditions noted are these: 3T3-L1 adipocytes viability, higher = more signal.
Assay [13] in a line: compound effects on hepatocellular carcinoma cell viability – HepG2, calcein-AM fluorescence, 48 h, basal, profiling panel (AID 1164). Note: test concentration not given here. The settings on record: higher = more signal.
A short description of assay [14]: compound effects on multiple myeloma cell viability – MM1S, calcein-AM fluorescence, 48 h, basal, profiling panel (AID 1165).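 Note: viability of MM1S multiple myeloma cells under basal unstimulated conditions; test concentration not given here.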 The settings on record: higher = more signal.
Assay [15] can be described thus: calcein-AM signal in unstimulated myeloma cells – cell-based, calcein-AM fluorescence, 48 h, PK04 Diversity Set, profiling panel (AID 1166).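 Note: cells grown under basal conditions without added stimulus; test concentration not given here.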 The settings on record: RPMI8226 myeloma viability, higher = more signal.
Assay [16] can be described thus: JC-1 mitochondrial signal, unstimulated HepG2 cells – cell-based, JC-1 fluorescence, 24 h, 100 nL compound, profiling panel (AID 1167). Note: test concentration not given here. The settings on record: HepG2 mitochondrial potential, higher = more signal.
Assay [17] can be described thus: JC-1 mitochondrial signal, unstimulated adipocytes – cell-based, JC-1 fluorescence, 3T3-L1 adipocytes, 24 h, 100 nL compound, profiling panel (AID 1168). Note: test concentration not given here. The conditions noted are these: JC-1 mitochondrial fluorescence, higher = more signal, called active from +8 up or from −8 down.
Assay [18] can be described thus: JC-1 mitochondrial signal, unstimulated myeloma cells – cell-based, JC-1 fluorescence, RPMI8226, 24 h, 100 nL compound, profiling panel (AID 1169). Note: test concentration not given here. The settings on record: JC-1 mitochondrial potential fluorescence, higher = more signal.
Assay [19] is described as follows: JC-1 mitochondrial signal, unstimulated MM1S myeloma – cell-based, JC-1 fluorescence, 24 h, 100 nL compound, profiling panel (AID 1170). Note: test concentration not given here. The conditions noted are these: MM1S mitochondrial potential, higher = more signal.
The nature of assay [20]: resazurin metabolic signal in A549 cells – cell-based, resazurin fluorescence, 24 h, PK04 Diversity Set, profiling panel (AID 1171). Note: test concentration not given here. The settings on record: A549 viability, higher = more signal, called active from +8 up or from −8 down. In general terms: Alamar Blue is a resazurin reagent that responds to reducing activity.

Calls of active or inactive are those of the source.

NADPH oxidase 5 (Homo sapiens), sequence (Q96PH1 whole entry, looked up): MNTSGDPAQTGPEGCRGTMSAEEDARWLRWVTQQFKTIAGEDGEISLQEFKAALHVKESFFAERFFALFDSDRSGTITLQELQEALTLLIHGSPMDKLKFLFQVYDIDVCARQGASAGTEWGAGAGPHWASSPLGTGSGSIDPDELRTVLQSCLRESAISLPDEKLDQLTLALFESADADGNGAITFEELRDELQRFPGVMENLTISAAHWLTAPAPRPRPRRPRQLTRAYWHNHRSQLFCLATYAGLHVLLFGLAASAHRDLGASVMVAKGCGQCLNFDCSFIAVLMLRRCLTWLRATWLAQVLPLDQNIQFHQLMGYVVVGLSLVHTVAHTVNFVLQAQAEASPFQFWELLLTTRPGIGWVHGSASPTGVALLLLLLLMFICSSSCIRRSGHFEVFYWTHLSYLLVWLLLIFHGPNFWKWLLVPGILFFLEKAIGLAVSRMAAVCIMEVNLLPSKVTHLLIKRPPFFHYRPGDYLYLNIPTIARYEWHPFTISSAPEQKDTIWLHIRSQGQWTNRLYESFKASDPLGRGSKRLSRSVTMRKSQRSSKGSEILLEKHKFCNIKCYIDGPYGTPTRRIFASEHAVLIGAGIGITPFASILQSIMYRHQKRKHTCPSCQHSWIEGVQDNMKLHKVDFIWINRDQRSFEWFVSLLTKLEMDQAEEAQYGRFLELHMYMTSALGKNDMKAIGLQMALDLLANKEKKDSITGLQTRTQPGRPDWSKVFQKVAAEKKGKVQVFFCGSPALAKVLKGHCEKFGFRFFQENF

As to `CC[C@@H]1C=C(C(=O)O)[C@H](c2ccccc2)N1S(=O)(=O)c1ccc([N+](=O)[O-])cc1`, the z-score in [1] is -3.21 (inactive); in [3], 1.3 (inactive); in assay [4], 1.01 (inactive); in assay [5], 0.751 (inactive); in assay [6], 1.15 (inactive); in assay [7] it was -0.37. Also, the z-score was 0.325 (inactive) in assay [8]; -0.0428 (inactive) in assay [9]; -0.526 in assay [10]; -0.353 in assay [11]; -0.49 in assay [12]; 0.271 in [13]. For the same compound, the z-score in assay [14] was 0.0363; in [15], 0.0806; in assay [16], 0.414; in [17], -0.375 (inactive); in [18], 0.769; in assay [19] it was -0.877. In [20], the z-score is 0.0551 (inactive). In assay [2], this compound came in with a composite z-score of -0.405.

`COc1ccc([Si](C)(C)[C@H]2[C@H](CCO)O[C@@]3(C(=O)N(Cc4ccccc4)c4ccc(N5C(=O)c6cccc7cccc5c67)cc43)[C@@H]2C)cc1`: the z-score in assay [1] was 1.85 (inactive); in assay [3] it was 3.41 (inactive); in [4], 2.34 (inactive); in [5] it was 1.36 (inactive); in [6], 1.65 (inactive); in assay [7] it was 0.314. Further, the z-score is -1.35 (inactive) in assay [8]; 0.163 (inactive) in assay [9]; 0.513 in [10]; 0.318 in [11]; 0.535 in [12]; -2.11 in [13]. In addition, the z-score in [14] is -1.02; in [15], -3.03; in assay [16], 1.63; in [17], 2.08 (inactive); in [18], -0.815; in [19], -0.923. Besides, the z-score in [20] was -1.46 (inactive). For the same compound, the composite z-score in assay [2] is -0.105.

As for `Cc1ccc(S[C@]2(C(=O)NCCCN(C)C)CC(=O)N(Cc3ccccc3)[C@@H]2c2ccc(CO)cc2I)cc1`, the z-score in assay [1] was -0.901 (inactive); in [3], 8.39 (active); in assay [4], 0.909 (inactive); in assay [5], 1.94 (inactive); in assay [6] it was 0.256 (inactive); in assay [7], -0.0322. The z-score is -0.234 (inactive) in assay [8]; -1.63 (inactive) in assay [9]; 1.72 in [10]; 1.03 in assay [11]; 0.927 in assay [12]; 0.914 in [13]. Further, the z-score was -3.64 in assay [14]; -2.38 in assay [15]; 1.65 in assay [16]; -0.645 (inactive) in assay [17]; -0.643 in assay [18]; -0.822 in [19]. Moreover, the z-score in assay [20] is 0.0027 (inactive). The same compound came in with a composite z-score in assay [2] of 0.374.

Consider `COCCOC(=O)N1C(=O)[C@@]2(c3cc(C#CCC(C(=O)OC)C(=O)OC)ccc31)[C@H](C(=O)N1CCN(c3ncccn3)CC1)[C@H]1C(=O)O[C@H](c3ccccc3)[C@H](c3ccccc3)N1[C@@H]2c1ccc(O)cc1`, for which the z-score is 3.34 (inactive) in [1]; 1.92 (inactive) in [3]; -0.0642 (inactive) in assay [4]; -0.504 (inactive) in assay [5]; -1.39 (inactive) in assay [6]; 1.69 in assay [7]. In addition, the z-score in [8] was 1.28 (inactive); in assay [9], 0.7 (inactive); in assay [10], 1.82; in assay [11], 1.65; in assay [12], -0.287; in assay [13], 2.17. The z-score in assay [14] was 0.613; in assay [15] it was -0.188; in [16], 0.88; in [17], 2.64 (inactive); in assay [18] it was -0.203; in assay [19], -0.0423. In assay [20], the z-score was 0.0359 (inactive). This compound showed a composite z-score in assay [2] of 0.443.
